This passage reports binding signal results from PMC5700166.

Test in all cases: protein-binding microarray (PBM); PBM: ~300 nM protein, 6 mM HEPES pH 7.8, 80 mM KCl, 0.5 mM EDTA, 0.5 mM EGTA, 6% glycerol, 35 ng/ul poly-dIdC, 1% milk, 1 h, room temperature; Ap Aiptasia and Nv Nematostella (sea anemones) / Co Capsaspora / Aq Amphimedon (sponge) / Dm Drosophila / Hu human; RHD is the Rel homology domain; high values mean tight binding
What all share (settings): dsDNA, one strand shown

Test [1] deals with T1, GST-Ap-NF-kB RHD (Exaiptasia pallida (Aiptasia), UniProt A0A913YAJ5 2-422).
T1 sequence: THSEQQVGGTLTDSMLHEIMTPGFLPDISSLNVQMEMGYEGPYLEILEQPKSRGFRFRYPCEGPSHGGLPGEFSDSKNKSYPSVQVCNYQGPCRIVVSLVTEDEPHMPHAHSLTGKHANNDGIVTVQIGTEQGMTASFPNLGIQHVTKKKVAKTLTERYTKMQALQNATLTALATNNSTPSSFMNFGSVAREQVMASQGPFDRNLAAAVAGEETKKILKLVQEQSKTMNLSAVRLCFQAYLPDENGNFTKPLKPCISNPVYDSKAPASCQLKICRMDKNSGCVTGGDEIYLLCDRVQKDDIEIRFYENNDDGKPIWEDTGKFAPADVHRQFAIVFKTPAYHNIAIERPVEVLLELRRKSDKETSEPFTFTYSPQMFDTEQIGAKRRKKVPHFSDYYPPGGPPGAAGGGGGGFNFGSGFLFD

Test [2] concerns the target T2, GST-Nv-NF-kB (Ser allele) (Nematostella vectensis, UniProt A7UNT2 2-411).
T2 sequence: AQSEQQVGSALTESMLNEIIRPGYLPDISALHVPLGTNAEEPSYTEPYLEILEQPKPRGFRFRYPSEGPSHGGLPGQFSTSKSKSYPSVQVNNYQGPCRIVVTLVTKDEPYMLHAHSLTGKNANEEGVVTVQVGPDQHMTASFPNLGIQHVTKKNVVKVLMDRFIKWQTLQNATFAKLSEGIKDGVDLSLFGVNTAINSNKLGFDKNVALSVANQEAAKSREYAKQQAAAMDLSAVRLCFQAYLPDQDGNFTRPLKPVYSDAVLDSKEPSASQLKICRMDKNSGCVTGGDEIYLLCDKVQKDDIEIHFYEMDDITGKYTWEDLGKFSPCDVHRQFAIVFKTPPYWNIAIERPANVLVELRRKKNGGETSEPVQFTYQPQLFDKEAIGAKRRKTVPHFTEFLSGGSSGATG

Test [3] concerns the target T3, GST-Co-NF-kB (Capsaspora owczarzaki, UniProt F1ARL5 200-546).
T3 sequence: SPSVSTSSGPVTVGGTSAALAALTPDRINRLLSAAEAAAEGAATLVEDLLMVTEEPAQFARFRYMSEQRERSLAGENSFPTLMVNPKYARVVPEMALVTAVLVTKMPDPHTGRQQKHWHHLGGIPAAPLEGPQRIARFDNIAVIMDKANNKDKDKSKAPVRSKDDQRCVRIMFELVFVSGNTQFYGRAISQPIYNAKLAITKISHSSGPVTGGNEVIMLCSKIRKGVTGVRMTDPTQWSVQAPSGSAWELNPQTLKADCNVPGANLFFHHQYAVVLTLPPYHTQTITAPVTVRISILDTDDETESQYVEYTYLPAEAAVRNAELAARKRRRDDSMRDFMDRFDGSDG

The target of test [4] is T4, GST-Dm-Relish (Drosophila melanogaster, UniProt Q94527 99-473).
T4 sequence: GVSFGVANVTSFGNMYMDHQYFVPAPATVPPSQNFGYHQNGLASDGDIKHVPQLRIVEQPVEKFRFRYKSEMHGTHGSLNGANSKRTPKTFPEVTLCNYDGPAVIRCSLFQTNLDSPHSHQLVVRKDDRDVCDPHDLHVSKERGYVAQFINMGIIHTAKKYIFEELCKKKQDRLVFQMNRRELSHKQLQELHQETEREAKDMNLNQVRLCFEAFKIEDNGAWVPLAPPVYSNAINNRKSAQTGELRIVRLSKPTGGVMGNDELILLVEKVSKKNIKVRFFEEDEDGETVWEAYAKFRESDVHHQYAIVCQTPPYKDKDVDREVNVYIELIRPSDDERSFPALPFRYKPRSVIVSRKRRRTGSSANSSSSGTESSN

Test [5] has as its target T5, GST-Aq-NF-kB (Amphimedon queenslandica, UniProt A9Y5G7 2-389).
T5 sequence: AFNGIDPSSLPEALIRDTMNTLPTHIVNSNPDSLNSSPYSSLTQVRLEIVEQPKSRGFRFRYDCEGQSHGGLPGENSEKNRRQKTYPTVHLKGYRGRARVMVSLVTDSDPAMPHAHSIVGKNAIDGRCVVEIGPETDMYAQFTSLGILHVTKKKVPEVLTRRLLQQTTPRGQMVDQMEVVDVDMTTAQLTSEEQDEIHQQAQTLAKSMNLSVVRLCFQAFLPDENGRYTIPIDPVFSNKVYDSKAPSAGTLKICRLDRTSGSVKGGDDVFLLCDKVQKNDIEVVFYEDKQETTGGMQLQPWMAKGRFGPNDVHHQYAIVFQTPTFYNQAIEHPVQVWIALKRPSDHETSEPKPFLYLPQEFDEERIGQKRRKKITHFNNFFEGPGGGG

On to “CCGATTAACATCAGGGGGGGAAATGATGTTAATCGGGTCTTGATTCGCTTGACGCTGCTG”, for which the binding signal was found to be 6.79 z-score in test [1]; 7.98 z-score in test [2]; 10.2 z-score in test [3]; 5.34 z-score in test [4]; 5.89 z-score in test [5].

For the sequence “CCGATTAACATCAGGGGGGGAACTGATGTTAATCGGGTCTTGATTCGCTTGACGCTGCTG”, the binding signal came to 6.55 z-score in test [1], 8.33 z-score in test [3], 5.17 z-score in test [4] and 4.84 z-score in test [5].

On to “CCGATTAACATCACGGGGGGGGATGATGTTAATCGGGTCTTGATTCGCTTGACGCTGCTG”, for which the binding signal in test [1] is 6.27 z-score; in test [2], 5.38 z-score; in test [3], 7.62 z-score; in test [4], 5.35 z-score; in test [5] it was 5.29 z-score.

With “CCGATTAACATCAATTCCCCCCCTGATGTTAATCGGGTCTTGATTCGCTTGACGCTGCTG”, the binding signal in test [1] came out at 8.18 z-score; in test [2] it was 7.32 z-score; in test [3], 8.87 z-score; in test [4], 6.09 z-score; in test [5], 6.45 z-score.

For the sequence “CCGATTAACATCACTCCCCCCCATGATGTTAATCGGGTCTTGATTCGCTTGACGCTGCTG”, the binding signal in test [1] worked out at 5.11 z-score; in test [2], 3.12 z-score; in test [3], 6.71 z-score; in test [4], 3.23 z-score; in test [5] it was 4.01 z-score.

Turning to “CCGATTAACATCATCCGCGGGAGTGATGTTAATCGGGTCTTGATTCGCTTGACGCTGCTG”, the binding signal was 1.05 z-score in test [1], 1.38 z-score in test [3] and 1.92 z-score in test [5].

“CCGATTAACATCACGGATATCCCTGATGTTAATCGGGTCTTGATTCGCTTGACGCTGCTG”: the binding signal stood at 1.57 z-score in test [1], 1.15 z-score in test [3], 2.04 z-score in test [4] and 2.76 z-score in test [5].

For “CCGATTAACATCACTCCCCCCCCTGATGTTAATCGGGTCTTGATTCGCTTGACGCTGCTG”, the binding signal in test [1] amounted to 5.73 z-score; in test [3], 6.72 z-score; in test [4], 4.43 z-score; in test [5] it was 4.65 z-score.

On to “CCGATTAACATCACGGGCACCCCTGATGTTAATCGGGTCTTGATTCGCTTGACGCTGCTG”, for which the binding signal is 1.72 z-score in test [1], 1.34 z-score in test [3], 2.01 z-score in test [4] and 2.04 z-score in test [5].

As for “CCGATTAACATCAGGGGGGGGAATGATGTTAATCGGGTCTTGATTCGCTTGACGCTGCTG”, the binding signal in test [1] was 7.86 z-score; in test [3] it was 8.84 z-score; in test [4] it was 5.27 z-score; in test [5], 5.65 z-score.

In the case of “CCGATTAACATCAAGGGGGGGAATGATGTTAATCGGGTCTTGATTCGCTTGACGCTGCTG”, the binding signal in test [1] came to 6.62 z-score; in test [3] it was 8.37 z-score; in test [4] it was 4.96 z-score; in test [5] it was 5.81 z-score.

On to “CCGATTAACATCACGGAAACTACTGATGTTAATCGGGTCTTGATTCGCTTGACGCTGCTG”, for which the binding signal was 1.84 z-score in test [4] and 1.46 z-score in test [5].

As for “CCGATTAACATCAAGTAATTTCCTGATGTTAATCGGGTCTTGATTCGCTTGACGCTGCTG”, the binding signal in test [4] was determined as 2.36 z-score; in test [5], 1.18 z-score.

Take “CCGATTAACATCAGAAAATTCCATGATGTTAATCGGGTCTTGATTCGCTTGACGCTGCTG”: the binding signal in test [4] was determined as 1.53 z-score; in test [5] it was 1.51 z-score.

Take “CCGATTAACATCAGAAATTTTCCTGATGTTAATCGGGTCTTGATTCGCTTGACGCTGCTG”: the binding signal amounted to 1.39 z-score in test [4] and 1.31 z-score in test [5].

Take “CCGATTAACATCAAGGAAACTCCTGATGTTAATCGGGTCTTGATTCGCTTGACGCTGCTG”: the results for the binding signal in test [4] and in test [5] were 1.12 z-score and 2.64 z-score, respectively.

In the case of “CCGATTAACATCAAAAATTTTCCTGATGTTAATCGGGTCTTGATTCGCTTGACGCTGCTG”, the figures for the binding signal in test [3], in test [4] and in test [5] were 1.7 z-score, 2.62 z-score and 1.81 z-score, respectively.

“CCGATTAACATCACGGAAATTTCTGATGTTAATCGGGTCTTGATTCGCTTGACGCTGCTG”: the binding signal turned out to be 1.12 z-score in test [3], 1.36 z-score in test [4] and 2.5 z-score in test [5].

Take “CCGATTAACATCACAGGATTTCCTGATGTTAATCGGGTCTTGATTCGCTTGACGCTGCTG”: the values for the binding signal in test [4] and in test [5] were 1.81 z-score and 1.18 z-score, respectively.

For “CCGATTAACATCACGGAAATTTATGATGTTAATCGGGTCTTGATTCGCTTGACGCTGCTG”, the binding signal was determined as 1.07 z-score in test [3], 1.11 z-score in test [4] and 1.74 z-score in test [5].

Consider “CCGATTAACATCAAAGGAATTCCTGATGTTAATCGGGTCTTGATTCGCTTGACGCTGCTG”, for which the binding signal in test [4] came to 3.78 z-score; in test [5], 2.38 z-score.

Take “CCGATTAACATCACAGGGTTTCCTGATGTTAATCGGGTCTTGATTCGCTTGACGCTGCTG”: the binding signal in test [4] was 2.82 z-score; in test [5], 1.57 z-score.

As for “CCGATTAACATCAAGGAATTCCGTGATGTTAATCGGGTCTTGATTCGCTTGACGCTGCTG”, the binding signal in test [4] is 1.78 z-score; in test [5], 1.75 z-score.

On to “CCGATTAACATCAAGGAAAATCCTGATGTTAATCGGGTCTTGATTCGCTTGACGCTGCTG”, for which the binding signal in test [4] was 1.5 z-score; in test [5] it was 3.1 z-score.

In the case of “CCGATTAACATCAAAGGAATTTCTGATGTTAATCGGGTCTTGATTCGCTTGACGCTGCTG”, the binding signal came to 1.13 z-score in test [4] and 1.12 z-score in test [5].

With “CCGATTAACATCAGGAATTTCCATGATGTTAATCGGGTCTTGATTCGCTTGACGCTGCTG”, the binding signal in test [4] is 2.65 z-score; in test [5], 3.89 z-score.

“CCGATTAACATCACGGGCATCCCTGATGTTAATCGGGTCTTGATTCGCTTGACGCTGCTG”: the values for the binding signal in test [4] and in test [5] were 5.06 z-score and 3.09 z-score, respectively.

For the sequence “CCGATTAACATCAATGGGTTTCCTGATGTTAATCGGGTCTTGATTCGCTTGACGCTGCTG”, the binding signal in test [4] turned out to be 2.98 z-score; in test [5], 1.07 z-score.

Take “CCGATTAACATCAAGGAATTCCATGATGTTAATCGGGTCTTGATTCGCTTGACGCTGCTG”: the binding signal was 2.32 z-score in test [4] and 1.54 z-score in test [5].

Take “CCGATTAACATCAGGAAAATCCATGATGTTAATCGGGTCTTGATTCGCTTGACGCTGCTG”: the binding signal in test [4] turned out to be 1.26 z-score; in test [5], 2.69 z-score.

Regarding “CCGATTAACATCAAAAAAATTTCTGATGTTAATCGGGTCTTGATTCGCTTGACGCTGCTG”, the binding signal in test [4] was 1.41 z-score; in test [5], 1.23 z-score.
